According to PubChem BioAssay (NCI):
This is part of a sample that, as a whole, favours compounds with a hit. Of some 83,000 tested, about 20% had one in any assay.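 In brief: 96-well plates, 48 h treatment, single concentration, percent growth endpoint.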 A number with no mark means an inactive call. Active and inactive are the calls of the source. The calls were made as follows: active = growth percent below 10; inactive = the rest.

Experiments:
Assay in all cases: NCI-60 one-dose screen, 48 h (100 = growth as untreated, 0 = no growth, -100 = all killed)
Conditions in all cases: 10 µM unless noted
[1] = system: RPMI-8226 leukemia
[2] = system: OVCAR-8 ovarian
[3] = system: OVCAR-5 ovarian
[4] = system: OVCAR-4 ovarian
[5] = system: SK-OV-3 ovarian
[6] = system: HS 578T breast
[7] = system: NCI/ADR-RES ovarian
[8] = system: T-47D breast
[9] = system: OVCAR-3 ovarian
[10] = system: IGROV1 ovarian

Row | Compound | growth [1] | growth [2] | growth [3] | growth [4] | growth [5] | growth [6] | growth [7] | growth [8] | growth [9] | growth [10]
1 | CCS(=O)(=O)OCCCl | 120% | 103% | 80.8% | 100% | 87.4% | 104% | -5.43% (active) | 102% |  | 
2 | Cc1cc2c(cc1[N+](=O)[O-])NC(CNC(C)C)CC2 (stereo not drawn) | 105% | 115% | 88.7% | 95.1% | 99.7% | 124% | 95.1% | 86.3% | 96.6% | 
3 | Cn1[nH]cc(/C=N/C(N)=O)c1=O | 105% | 105% | 102% | 106% | 110% |  | 108% | 104% |  | 124%
4 | O=C(Oc1ccc[nH]c1=O)c1cccc(Cl)c1 | 108% | 113% | 97.5% | 54.6% | 103% | 154% | 99.1% | 99.2% | 102% | 
5 | CC(=O)NCCSC(=O)C(=O)SCCNC(C)=O | 102% | 112% | 95.8% | 103% | 114% | 119% | 100% | 105% | 115% | 
6 | COc1ccc2nccc(/C=C/c3ccnc4ccc(OC)cc34)c2c1 | -5.34% (active) | 68.9% | 117% | 104% | 115% |  | 101% | 98.4% |  | 102%
7 | O=c1[nH]c(=O)n(C2CC(O)C(CO)O2)cc1C(F)(F)F (stereo not drawn) | -23% (active) | 48.5% | 54.5% | 78.1% | 74.3% | 70.8% | -56.9% (active) | 52.8% | 69.7% | 
8 | O=c1ccn(C2OC(CO)C(O)C2F)c(=O)[nH]1 (stereo not drawn) | 106% | 115% | 94% | 110% | 114% | 140% | 98.5% | 90% | 109% | 
9 | Nc1ncc(-c2cnn(C3CCNCC3)c2)cc1-c1nc2cc(Cl)ccc2o1 | -81% (active) | -52.5% (active) | -81.2% (active) | -83.1% (active) | -81.5% (active) | -68.4% (active) | -50.5% (active) | -77.4% (active) | -100% (active) | 
10 | Cc1ccc([N+](=O)[O-])cc1NC(=O)Nc1cccc(F)c1 | 19.4% | 71.6% | 89.6% | 50.3% | 98.7% | 120% | 64.3% | 29.8% | 51.8% | 
11 | CC1=NN(c2ccccc2Cl)C(=O)/C1=C\c1cn(S(=O)(=O)c2ccc(C)cc2)c2ccccc12 | 113% | 108% | 88.1% | 103% | 105% | 116% | 85.1% | 91.5% | 110% | 
12 | COc1ccc(OC)c2c1[nH]c(=O)c1c3ccccc3cn21 | -21.8% (active) | -80.7% (active) | -45.1% (active) | -29% (active) | -86% (active) |  | -6.09% (active) | -48.3% (active) |  | -60.7% (active)
13 | O=C(Nc1cccc2ccccc12)c1cc2c(cc1Br)OCO2 | 66.1% | 106% | 96.8% | 83.5% | 80.9% | 125% | 92.5% | 83.9% | 104% | 
14 | CCOC(=O)c1c(C)nc(C)c(C(=O)OCC)c1-c1cccnc1 | 104% | 112% | 97.8% | 97.8% | 99.2% | 122% | 103% | 92% | 115% | 
15 | C=C(C)[C@H]1CC/C(C)=C/CC[C@]2(C)O[C@H]2CC/C(C=O)=C\C1O (stereo partly drawn) | -17.5% (active) | 107% | 101% | 109% | 102% | 114% | 109% | 102% |  | 
16 | O=C1Nc2ccccc2C12Nc1cc(Cl)ccc1S2 (stereo not drawn) | 42% | 104% | 104% | 70.4% | 70.9% | 135% | 97.2% | 42.4% | 76.3% | 

Row | Compound | growth [1] | growth [2] | growth [3] | growth [4] | growth [5] | growth [6] | growth [7] | growth [8] | growth [9] | growth [10]
17 | Nc1nonc1-c1nc2ccccc2n1CC(=O)Nc1ccc2c(c1)COC2=O | 99.1% | 94.3% | 94% | 93% | 90.9% | 65.9% | 85.6% | 85.8% | 94.2% | 
18 | CCOC(=O)c1c2c(c(C)n1Cc1ccc(OC)cc1)-c1nc(N)ncc1CC2 | 119% | 115% | 103% | 112% | 107% | 111% | 104% | 105% | 104% | 
19 | CC(=O)Nc1ccc2c(c1)Cc1c(F)c(F)c(F)c(F)c1-2 | 22.5% | 79.6% | 44.1% | 85.7% | 113% | 96.6% | -39.9% (active) | 85.6% | 105% | 
20 | Cn1cc(-c2nc(-c3c[nH]c4ncc(F)cc34)cs2)c2cccnc21 | 100% | 105% | 93.4% | 82.2% | 109% |  | 100% | 59.9% |  | 108%
21 | CCC(CCC(C)C1CCC2C3CC=C4CC(O)CCC4(C)C3CCC12C)C(C)C (stereo not drawn) (tested in a mixture with another compound) | 81.4% | 89.9% | 103% | 93.7% | 127% | 87.3% | 59.6% | 95.3% | 103% | 
22 | Nc1nc2ncc(CCNc3ccc(C(=O)NC(CCC(=O)O)C(=O)O)cc3)nc2c(=O)[nH]1 (stereo not drawn) | 112% | 108% | 90.1% | 104% | 110% | 101% | -2.15% (active) | 115% |  | 
23 | C[C@]12CC[C@@H]3c4ccc(O)c([N+](=O)[O-])c4CC[C@H]3[C@@H]1CC[C@@H]2NS(=O)(=O)c1ccc(C(F)(F)F)cc1 | 15.6% | 26.9% | 80.8% | 31% | 74.2% | 52.7% | 27.7% | 18.6% | 23.2% | 
24 | CCOC(=O)/C=C(/C)Sc1cc(O)c2ccccc2c1O | 40.7% | 24.3% | 93% | 51.1% | 6.27% (active) | -28.2% (active) | 21.6% | 36.8% | 13.4% | 
25 | CCC(c1ccccc1)c1noc(CCN(CC)CC)n1 (stereo not drawn) | 76.7% | 94.8% | 89.8% | 109% | 97% | 125% | 105% | 94.4% |  | 
26 | COc1ccc2c(c1)nc(N)c1c3ccccc3cn21 | 80.3% | 87.8% | 113% | 95.6% | 85.6% |  | 69.1% | 70.7% |  | 73.1%
27 | O=C1OCC/C1=C\OCCCO/C=C1\CCOC1=O | 105% | 106% | 107% | 99.5% | 114% | 112% | 104% | 103% | 110% | 
28 | Nc1cc(Cl)c(S(N)(=O)=O)cc1S(N)(=O)=O | 122% | 115% | 102% | 96.6% | 117% | 106% | 35.1% | 117% | 137% | 
29 | COc1cc2c(c(OC)c1OC)CCc1cnoc1-2 | 98.1% | 102% | 91.9% | 95% | 109% |  | 94.3% | 97.7% | 116% | 
30 | COc1ccc(Cn2cc3c(c2-c2ccccc2)CCc2cncnc2-3)cc1 | 19.6% | 70.5% | 76.7% | 93.1% | 76.8% | 63.2% | 12.3% | 46.7% | 29.6% | 
31 | COc1ccc2c(c1)[nH]c(=O)c1c3cc(OC)c(OC)cc3cn21 | -72.3% (active) | 16% | 49.4% | 44.2% | 40.2% |  | 14.8% | 74.1% |  | -9.03% (active)
